# Measurements reported in the supplement of paper PMC11732987, “Enantioselective OTUD7B fragment discovery through chemoproteomics screening and high-throughput optimisation” (Communications Chemistry, 2025).
# Values without a mark were called inactive.
# Columns and labels:
# Test in all cases: log2 ratio of Biotin-Ahx-Ub-VS probe labelling (fragment/DMSO); higher = less target engagement (more negative = stronger competition), active = hit call of the paper (q ≤ 0.05, log2 ratio ≤ -1)
# Conditions in all cases: compound concentration: 200 uM; treatment time: 3 h
# [1] = molecular target: T1, OTUD6B (UniProt Q8N6M0)
# T1 sequence (whole entry): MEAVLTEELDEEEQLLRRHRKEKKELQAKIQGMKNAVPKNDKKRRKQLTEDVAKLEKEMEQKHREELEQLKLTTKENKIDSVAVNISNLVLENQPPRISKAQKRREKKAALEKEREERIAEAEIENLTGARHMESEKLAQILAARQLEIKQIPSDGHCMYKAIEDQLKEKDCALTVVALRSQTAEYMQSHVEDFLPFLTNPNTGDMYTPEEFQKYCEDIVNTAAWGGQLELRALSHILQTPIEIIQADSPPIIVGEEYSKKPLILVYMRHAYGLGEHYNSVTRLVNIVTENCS
# Procedure, shortened: (§1)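 HEK293T lysate (495 µg per sample, in Tris/CHAPS/IGEPAL buffer with protease inhibitors) was treated in triplicate with fragment at 200 µM or with DMSO for 3 h. It was then treated with Biotin-Ahx-Ub-VS (0.5 µM final) for 1 h. Labelled DUBs were NeutrAvidin-enriched, digested with LysC and trypsin, and run by diaPASEF LC-MS/MS. Spectronaut label-free quantities were global-median-normalised. Values are average log2 ratios fragment/DMSO by unpaired t-test, using proteins with ≥2 unique peptides.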
# [2] = molecular target: T2, OTUD7B (UniProt Q6GQQ9)
# T2 sequence (whole entry): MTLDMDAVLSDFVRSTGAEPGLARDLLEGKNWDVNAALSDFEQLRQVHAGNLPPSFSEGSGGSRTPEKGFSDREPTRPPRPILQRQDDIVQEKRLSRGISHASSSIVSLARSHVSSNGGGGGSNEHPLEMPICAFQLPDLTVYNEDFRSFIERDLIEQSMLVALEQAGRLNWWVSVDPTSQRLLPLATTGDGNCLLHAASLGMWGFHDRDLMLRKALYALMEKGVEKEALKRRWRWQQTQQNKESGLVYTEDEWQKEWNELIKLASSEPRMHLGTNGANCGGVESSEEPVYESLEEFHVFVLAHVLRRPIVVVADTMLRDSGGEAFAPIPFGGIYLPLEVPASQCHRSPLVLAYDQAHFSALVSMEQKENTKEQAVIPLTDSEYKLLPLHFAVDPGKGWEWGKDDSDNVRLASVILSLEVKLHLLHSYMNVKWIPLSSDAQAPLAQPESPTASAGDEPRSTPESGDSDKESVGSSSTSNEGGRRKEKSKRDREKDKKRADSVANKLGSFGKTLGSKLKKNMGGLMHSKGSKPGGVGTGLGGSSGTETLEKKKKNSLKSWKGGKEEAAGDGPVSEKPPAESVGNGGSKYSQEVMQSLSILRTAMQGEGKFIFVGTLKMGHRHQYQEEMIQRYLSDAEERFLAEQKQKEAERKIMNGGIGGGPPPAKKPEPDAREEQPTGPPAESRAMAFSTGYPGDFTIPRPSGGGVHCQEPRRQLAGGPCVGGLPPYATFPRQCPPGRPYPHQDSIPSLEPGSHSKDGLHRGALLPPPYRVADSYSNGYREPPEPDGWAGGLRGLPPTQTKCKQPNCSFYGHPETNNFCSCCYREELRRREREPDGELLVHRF
# Procedure, shortened: as §1
# [3] = molecular target: PRPF8 (UniProt Q6P2Q9)
# Procedure, shortened: as §1
# [4] = molecular target: T3, PSMD7 (UniProt P51665)
# T3 sequence (whole entry): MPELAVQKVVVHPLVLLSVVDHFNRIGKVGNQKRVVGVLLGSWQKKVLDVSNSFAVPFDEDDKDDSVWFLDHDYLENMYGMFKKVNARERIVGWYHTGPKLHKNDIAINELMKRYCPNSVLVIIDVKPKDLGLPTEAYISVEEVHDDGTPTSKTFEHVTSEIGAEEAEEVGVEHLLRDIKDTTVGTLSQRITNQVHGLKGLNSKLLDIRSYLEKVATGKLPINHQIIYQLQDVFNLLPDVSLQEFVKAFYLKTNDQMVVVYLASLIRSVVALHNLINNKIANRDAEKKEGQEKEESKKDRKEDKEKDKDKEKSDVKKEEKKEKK
# Procedure, shortened: as §1
# [5] = molecular target: UCHL1 (UniProt P09936)
# Procedure, shortened: as §1
# [6] = molecular target: T4, UCHL3 (UniProt P15374)
# T4 sequence (whole entry): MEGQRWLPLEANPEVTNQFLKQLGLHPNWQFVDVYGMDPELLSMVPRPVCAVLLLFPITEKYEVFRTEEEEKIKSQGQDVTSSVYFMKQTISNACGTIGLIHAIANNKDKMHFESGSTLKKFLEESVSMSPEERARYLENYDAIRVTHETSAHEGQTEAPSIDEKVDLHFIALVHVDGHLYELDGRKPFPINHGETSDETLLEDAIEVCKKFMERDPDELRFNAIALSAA
# Procedure, shortened: as §1
# [7] = molecular target: T5, UCHL5 (UniProt Q9Y5K5)
# T5 sequence (whole entry): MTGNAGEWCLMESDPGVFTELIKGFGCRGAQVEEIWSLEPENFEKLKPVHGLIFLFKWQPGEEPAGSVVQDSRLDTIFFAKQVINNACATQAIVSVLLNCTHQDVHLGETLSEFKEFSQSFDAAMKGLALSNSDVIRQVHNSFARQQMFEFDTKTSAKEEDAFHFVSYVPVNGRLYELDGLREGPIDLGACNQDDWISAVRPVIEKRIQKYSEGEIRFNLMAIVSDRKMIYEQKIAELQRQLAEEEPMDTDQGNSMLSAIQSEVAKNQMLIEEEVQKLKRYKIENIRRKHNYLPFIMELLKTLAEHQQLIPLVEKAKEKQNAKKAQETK
# Procedure, shortened: as §1
# [8] = molecular target: USP10 (UniProt Q14694)
# Procedure, shortened: as §1
# [9] = molecular target: T6, USP15 (UniProt Q9Y4E8)
# T6 sequence (whole entry): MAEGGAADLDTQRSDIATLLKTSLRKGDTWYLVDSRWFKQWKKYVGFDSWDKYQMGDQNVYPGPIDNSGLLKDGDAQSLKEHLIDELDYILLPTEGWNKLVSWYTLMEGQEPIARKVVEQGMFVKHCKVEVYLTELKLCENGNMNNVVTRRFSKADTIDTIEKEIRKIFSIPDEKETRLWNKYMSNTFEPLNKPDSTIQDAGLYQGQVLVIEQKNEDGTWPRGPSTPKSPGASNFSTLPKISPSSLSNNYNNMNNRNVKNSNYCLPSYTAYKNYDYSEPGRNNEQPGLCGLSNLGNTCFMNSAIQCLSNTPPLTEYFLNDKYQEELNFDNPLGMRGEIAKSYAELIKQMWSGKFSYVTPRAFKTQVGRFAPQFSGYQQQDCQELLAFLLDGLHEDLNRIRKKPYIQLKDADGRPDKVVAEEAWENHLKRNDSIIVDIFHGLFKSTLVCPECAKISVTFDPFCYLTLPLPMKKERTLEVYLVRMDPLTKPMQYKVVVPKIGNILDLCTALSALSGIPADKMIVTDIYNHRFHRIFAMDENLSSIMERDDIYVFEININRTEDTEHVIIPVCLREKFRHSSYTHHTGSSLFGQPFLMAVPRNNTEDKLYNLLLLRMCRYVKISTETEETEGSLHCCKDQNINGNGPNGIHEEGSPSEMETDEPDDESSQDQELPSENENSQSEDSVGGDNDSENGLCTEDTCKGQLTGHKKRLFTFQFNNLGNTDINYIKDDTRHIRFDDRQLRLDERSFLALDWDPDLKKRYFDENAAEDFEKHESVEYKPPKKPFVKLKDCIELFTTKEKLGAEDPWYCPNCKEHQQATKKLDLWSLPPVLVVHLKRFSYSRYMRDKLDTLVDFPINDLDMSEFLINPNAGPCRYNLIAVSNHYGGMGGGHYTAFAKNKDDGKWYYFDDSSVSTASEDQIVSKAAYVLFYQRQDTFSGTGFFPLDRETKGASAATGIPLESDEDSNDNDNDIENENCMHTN
# Procedure, shortened: as §1
# [10] = molecular target: USP16 (UniProt Q9Y5T5)
# Procedure, shortened: as §1
# Sequence of USP16 (Q9Y5T5 whole entry, looked up): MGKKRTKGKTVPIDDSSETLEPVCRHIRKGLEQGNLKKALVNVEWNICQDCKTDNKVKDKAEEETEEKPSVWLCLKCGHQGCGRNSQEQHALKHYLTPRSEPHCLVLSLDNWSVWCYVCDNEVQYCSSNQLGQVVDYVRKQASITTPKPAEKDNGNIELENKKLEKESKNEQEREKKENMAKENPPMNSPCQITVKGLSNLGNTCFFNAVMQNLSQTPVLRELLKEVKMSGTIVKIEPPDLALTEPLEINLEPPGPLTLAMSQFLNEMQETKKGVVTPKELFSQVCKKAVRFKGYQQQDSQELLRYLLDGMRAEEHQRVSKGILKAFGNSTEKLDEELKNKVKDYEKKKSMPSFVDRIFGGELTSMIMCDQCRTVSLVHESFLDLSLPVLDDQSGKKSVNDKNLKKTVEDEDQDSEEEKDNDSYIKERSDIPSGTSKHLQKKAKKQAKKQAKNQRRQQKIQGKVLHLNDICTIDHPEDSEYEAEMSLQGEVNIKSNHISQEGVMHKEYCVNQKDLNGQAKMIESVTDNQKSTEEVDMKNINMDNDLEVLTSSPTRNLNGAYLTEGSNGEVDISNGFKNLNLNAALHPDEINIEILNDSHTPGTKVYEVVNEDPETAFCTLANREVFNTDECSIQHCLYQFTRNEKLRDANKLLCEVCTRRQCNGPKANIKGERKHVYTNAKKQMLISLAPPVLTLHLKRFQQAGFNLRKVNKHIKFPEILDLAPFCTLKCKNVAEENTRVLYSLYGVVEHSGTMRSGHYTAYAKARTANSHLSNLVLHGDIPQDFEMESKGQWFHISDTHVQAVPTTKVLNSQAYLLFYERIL
# Sequence of USP10 (Q14694 whole entry): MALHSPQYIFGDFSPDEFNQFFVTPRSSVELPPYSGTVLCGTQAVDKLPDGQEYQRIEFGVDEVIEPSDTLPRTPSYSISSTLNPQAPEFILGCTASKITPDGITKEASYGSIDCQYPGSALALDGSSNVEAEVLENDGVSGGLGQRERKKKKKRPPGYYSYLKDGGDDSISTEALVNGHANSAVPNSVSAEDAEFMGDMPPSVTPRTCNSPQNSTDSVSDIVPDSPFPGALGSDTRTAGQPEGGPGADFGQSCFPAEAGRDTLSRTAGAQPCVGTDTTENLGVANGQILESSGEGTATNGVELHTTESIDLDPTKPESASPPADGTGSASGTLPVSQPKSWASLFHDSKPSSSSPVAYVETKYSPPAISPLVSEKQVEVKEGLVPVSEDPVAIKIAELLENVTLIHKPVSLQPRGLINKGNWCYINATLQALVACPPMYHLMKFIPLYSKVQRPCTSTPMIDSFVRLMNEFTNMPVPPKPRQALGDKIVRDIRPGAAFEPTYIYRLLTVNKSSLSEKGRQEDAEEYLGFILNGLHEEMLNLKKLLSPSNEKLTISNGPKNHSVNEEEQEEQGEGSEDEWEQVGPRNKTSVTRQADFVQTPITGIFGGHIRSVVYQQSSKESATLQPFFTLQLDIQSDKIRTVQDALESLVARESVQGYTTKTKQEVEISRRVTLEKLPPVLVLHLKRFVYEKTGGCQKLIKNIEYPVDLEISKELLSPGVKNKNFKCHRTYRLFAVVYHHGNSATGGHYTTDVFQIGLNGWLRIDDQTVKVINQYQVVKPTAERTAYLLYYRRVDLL
# Sequence of UCHL1 (P09936 whole entry, looked up): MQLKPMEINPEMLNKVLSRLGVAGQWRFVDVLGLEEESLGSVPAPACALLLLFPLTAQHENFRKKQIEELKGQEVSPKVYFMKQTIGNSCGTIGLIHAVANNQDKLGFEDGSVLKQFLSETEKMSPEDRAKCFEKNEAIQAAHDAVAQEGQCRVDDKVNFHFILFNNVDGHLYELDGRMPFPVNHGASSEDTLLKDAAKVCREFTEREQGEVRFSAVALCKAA
structure (smiles),measurement,setting,value
C[C@@H](NC(=O)CCl)c1cccc(C#N)c1,log2 ratio of Biotin-Ahx-Ub-VS probe labelling,[1],-0.0614
same,log2 ratio of Biotin-Ahx-Ub-VS probe labelling,[2],-1.42 (active)
same,log2 ratio of Biotin-Ahx-Ub-VS probe labelling,[3],0.0368
same,log2 ratio of Biotin-Ahx-Ub-VS probe labelling,[4],-0.233
same,log2 ratio of Biotin-Ahx-Ub-VS probe labelling,[5],-1.24 (active)
same,log2 ratio of Biotin-Ahx-Ub-VS probe labelling,[6],0.359
same,log2 ratio of Biotin-Ahx-Ub-VS probe labelling,[7],-0.189
same,log2 ratio of Biotin-Ahx-Ub-VS probe labelling,[8],-0.103
same,log2 ratio of Biotin-Ahx-Ub-VS probe labelling,[9],-0.222
same,log2 ratio of Biotin-Ahx-Ub-VS probe labelling,[10],0.0341
